From PubChem BioAssay (NCATS)
Records with an inconclusive call do not appear. Where a call stands in place of a potency, no number is given. The source made the active and inactive calls. Calls follow the shape of the dose curve; as a rule, active = well fitted inhibition curve with a large enough effect; inconclusive = small, poorly fitted or top-dose-only effect; inactive = flat fitted curve, though single readings scatter.

target: Glutathione peroxidase 1 (Homo sapiens) (UniProt P07203); experiment: Primary qHTS Assay for Inhibitors of Recombinant Selenoprotein Glutathione Peroxidase 1 (GPX1) (AID 1845191); conditions: recombinant GPX1, GR-coupled NADPH fluorescence, 15 min; series mostly up to 48.8 µM
Summary of the method: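 10 nM GPX1 + cpd, 30 min RT; start w/ 1 mM GSH, 0.5 mM cumene hydroperoxide, 0.5 mM NADPH, 100 nM GR, 0.01% BSA; buffer 50 mM Tris-HCl pH 7.5, 2 mM EDTA, 150 mM NaCl; Fl 340/450, 0 & 15 min.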
Also: nearly all actives have a fitted effect of over 65% in size.
Potency is read from the fitted curve at half-maximal effect.

Sequence of Glutathione peroxidase 1 (Homo sapiens) (P07203 whole entry, looked up): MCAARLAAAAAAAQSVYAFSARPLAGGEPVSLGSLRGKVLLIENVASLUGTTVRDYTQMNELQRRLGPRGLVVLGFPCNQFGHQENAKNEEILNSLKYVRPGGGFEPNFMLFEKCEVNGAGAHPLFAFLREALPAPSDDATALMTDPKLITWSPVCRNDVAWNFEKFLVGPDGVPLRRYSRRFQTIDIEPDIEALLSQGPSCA

Compound | Potency | activity, negative = inhibition
O=C(NCCCCN1CCN(c2cccc(Cl)c2Cl)CC1)c1cc2ccccc2s1 | inactive | 
O=C(NCc1nc2ccccc2c(=O)n1-c1ccc(F)cc1)Nc1ccc(Cl)c(C(F)(F)F)c1 | inactive | 
CC/C=C\CC1C(=O)C=CC1(CCCCC1CCC(=O)O1)OC(C)=O (stereo not drawn) | inactive | 
C=C1C(=O)O[C@@H]2[C@H]1CC(=O)[C@H](C)[C@@](O)(C(=O)/C=C/C)[C@H]2OC(=O)C(C)CC (stereo partly drawn) | inactive | 
CC(C)CCNC(=O)c1ccc2c(c1)nc(Nc1n[nH]c3ccc(-c4ccccc4OC(F)(F)F)cc13)n2C1CCC(O)CC1 (stereo not drawn) | inactive | 
C=C1C(=O)O[C@@H]2C[C@H](C)C3=CC(=O)[C@H](O)[C@@]3(C)C[C@H]12 | inactive | 
CCOC(=O)N1CCC(N2CCC[C@@H](NC(=O)c3ccccc3C)C2)CC1 | inactive | 
C=C1C(=O)O[C@H]2C1CCC(C)=C1C(=O)C=C(C)[C@@]12O (stereo partly drawn) | inactive | 
Cc1cc2sc(NC(=O)Cc3ccccc3)nc2cc1Cl | inactive | 
C/C=C(/C)C(=O)OC1C=C2C3C(C)C(C)C(OC(=O)C(C)C(C)O)CC3(C)CCC2(C)C2(C)CC(OC(C)=O)C3C(C)(C)C(O)C(=O)CC3(C)C12 (stereo not drawn) | inactive | 
C/C(=C\CCC(C)C1=CCC2(C)OC3=C(CC12)C(=O)C(O)CC3)CO (stereo not drawn) | inactive | 
CC(=O)C1(C)CCC2C3C=C(C)C4=CC(=O)CCC4(C)C3CCC21C (stereo not drawn) | inactive | 
O=C(N[C@@H]1CCCc2c1cnn2-c1ccc(F)cc1F)c1ccccn1 | inactive | 
C=C1C(=O)O[C@H]2C[C@@H](C)[C@@H]3CCC(=O)[C@@]3(C)C[C@H]12 | inactive | 
CN(C)c1ccnc2sc3c(=O)n(N4CCCCCC4)cnc3c12 | inactive | 
CC(=O)NC(C(=O)O[C@H]1CCC(C)(C)[C@@H]2CC=C3C(=O)OCC3(O)[C@@]12C)C(C)C (stereo partly drawn) | inactive | 
COc1cc(NC(=O)c2cccc(-n3cc(NC(=O)Nc4cccc(C)c4)cn3)c2)cc(OC)c1OC | inactive | 
CCN1CCN(Cc2ccc(C(=O)Nc3ccc(C)c(Oc4ccc5c(c4)CC(=O)N5)c3)cc2C(F)(F)F)CC1 | inactive | 
CNc1nc(NCc2ccc(NS(C)(=O)=O)cc2Cl)cc(-c2ccccn2)n1 | inactive | 
CC(=O)OC1[C@H]2[C@@H](C[C@@H](C)[C@@H]3C=CC(=O)[C@@]13C)OC(=O)[C@@H]2C (stereo partly drawn) | inactive | 

Compound | Potency | activity, negative = inhibition
CCCCOc1ccc(S(=O)(=O)n2c(C)nc3ccccc32)cc1 | inactive | 
O=C(N[C@H]1CCC[C@H](CO)C1)C1CCN(c2nc3cc(Cl)c(-c4ccc(Cl)cc4)cc3o2)CC1 | inactive | 
Cc1ccc(NC(=O)N2CCN(c3nc(N)nc4sc(-c5cccnc5)nc34)CC2)cc1 | 14.3 µM (active) | 
C/C=C(\C)C(=O)O[C@H]1C=CC(=O)O[C@H]1/C=C/[C@@H](O)[C@H](C)O | inactive | 
FC(F)(F)c1ccccc1-c1cc(C(F)(F)F)c2nc(C3=NOC4(CCCCC4)C3)[nH]c2c1 | inactive | 
COc1ccc(-c2cnc3c(-c4cccc5ncccc45)cnn3c2)cc1 | inactive | 
O=c1[nH]c2ccc(C#CCN3CCC(Cc4ccccc4)CC3)cc2[nH]1 | inactive | 
CC1OC(OC2C(O)COC(O[C@@H]3[C@@H](O)[C@@H](O)[C@H](OC4C(OC(=O)[C@]56CCC(C)(C)CC5C5=CCC7[C@@]8(C)C[C@H](O)[C@H](OC9OC(CO)C(O)C(O)C9O)[C@@](C)(CO)C8[C@H](O)C[C@@]7(C)[C@]5(C)CC6)OCC(O)C4O)O[C@H]3C)C2O)C(O)C(O)C1O (stereo partly drawn) |  | -4.86% [at 9.52 µM] (inactive)
CO[C@@H]1[C@H](O)CCC2(CO2)[C@H]1[C@@]1(C)O[C@@H]1CC=C(C)C (stereo partly drawn) | inactive | 
O=C(NCCN1CCN(c2cccc3c2OCCO3)CC1)c1ccc(F)cc1 | inactive | 
CCCC(Nc1nc(-c2ccc(NC(=O)NCC)c(OC)c2)ncc1C)c1cccnc1 (stereo not drawn) | inactive | 
O=C(N[C@H](Cc1cscn1)C(=O)N[C@@H](CC1CCCCC1)[C@@H](O)[C@@H](O)C1CC1)c1nc2ccccc2[nH]1 | inactive | 
CC(C)=CCCC1(C)/C=C/C(OC(=O)C=C(C)C)C(C)(O)/C=C/C(=O)/C(CO)=C\C1 (stereo not drawn) | inactive | 
C=CCCN1CCC2(CC1)CN(C(=O)c1c(F)cccc1F)c1ccc(Cl)cc12 | inactive | 
O=C(Nc1ccn(Cc2ccc(O)cc2C(F)(F)F)n1)c1c(F)cccc1F | inactive | 
COC(=O)c1ccnc(-c2cc(C(=O)Nc3ccc(C4(N)CC4)cc3)ccn2)c1 | inactive | 
CCCC(=O)C1(c2ccccc2)CCN(C(=O)[C@@H](Cc2ccc(OC)cc2)NC(=O)[C@@H](N)Cc2cncn2C)CC1 | inactive | 
COc1cc(O)c2c(c1)C1OC1C[C@H](O)[C@H](O)C(=O)/C=C\C[C@H](C)OC2=O (stereo partly drawn) | inactive | 
Cc1ccc(-c2c(C(=O)CCl)n(CCCO)c3ncnc(N)c23)cc1 | inactive | 

target: Phospholipid hydroperoxide glutathione peroxidase GPX4 (Homo sapiens) (UniProt P36969); experiment: Primary qHTS Assay for Inhibitors of Recombinant Selenoprotein Glutathione Peroxidase 4 (GPX4) (AID 1845192); conditions: recombinant GPX4, GR-coupled NADPH fluorescence, 15 min; series mostly up to 50 µM
Summary of the method: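 NADPH consumption, followed by fluorescence at 340/450 nm between 0 and 15 min, reports GPX4 activity via coupled glutathione reductase (100 nM). Enzyme 200 nM was pre-exposed to compound 30 min; 0.5 mM cumene hydroperoxide and 1 mM GSH served as substrates.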

Sequence of Phospholipid hydroperoxide glutathione peroxidase GPX4 (Homo sapiens) (P36969 whole entry, looked up): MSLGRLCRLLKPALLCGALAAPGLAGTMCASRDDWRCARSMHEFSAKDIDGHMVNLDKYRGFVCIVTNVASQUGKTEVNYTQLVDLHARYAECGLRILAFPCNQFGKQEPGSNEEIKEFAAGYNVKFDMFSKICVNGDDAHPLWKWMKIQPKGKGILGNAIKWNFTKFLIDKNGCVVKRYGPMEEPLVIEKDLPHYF

Compound | Potency | activity change, negative = inhibition
O=C(NCCCCN1CCN(c2cccc(Cl)c2Cl)CC1)c1cc2ccccc2s1 | inactive | 
O=C(NCc1nc2ccccc2c(=O)n1-c1ccc(F)cc1)Nc1ccc(Cl)c(C(F)(F)F)c1 | inactive | 
CC/C=C\CC1C(=O)C=CC1(CCCCC1CCC(=O)O1)OC(C)=O (stereo not drawn) | inactive | 
C=C1C(=O)O[C@@H]2[C@H]1CC(=O)[C@H](C)[C@@](O)(C(=O)/C=C/C)[C@H]2OC(=O)C(C)CC (stereo partly drawn) | inactive | 
CC(C)CCNC(=O)c1ccc2c(c1)nc(Nc1n[nH]c3ccc(-c4ccccc4OC(F)(F)F)cc13)n2C1CCC(O)CC1 (stereo not drawn) | inactive | 
C=C1C(=O)O[C@@H]2C[C@H](C)C3=CC(=O)[C@H](O)[C@@]3(C)C[C@H]12 | inactive | 
CCOC(=O)N1CCC(N2CCC[C@@H](NC(=O)c3ccccc3C)C2)CC1 | inactive | 
C=C1C(=O)O[C@H]2C1CCC(C)=C1C(=O)C=C(C)[C@@]12O (stereo partly drawn) | inactive | 
Cc1cc2sc(NC(=O)Cc3ccccc3)nc2cc1Cl | inactive | 
C/C=C(/C)C(=O)OC1C=C2C3C(C)C(C)C(OC(=O)C(C)C(C)O)CC3(C)CCC2(C)C2(C)CC(OC(C)=O)C3C(C)(C)C(O)C(=O)CC3(C)C12 (stereo not drawn) | inactive | 
C/C(=C\CCC(C)C1=CCC2(C)OC3=C(CC12)C(=O)C(O)CC3)CO (stereo not drawn) | inactive | 
CC(=O)C1(C)CCC2C3C=C(C)C4=CC(=O)CCC4(C)C3CCC21C (stereo not drawn) | inactive | 
O=C(N[C@@H]1CCCc2c1cnn2-c1ccc(F)cc1F)c1ccccn1 | inactive | 
C=C1C(=O)O[C@H]2C[C@@H](C)[C@@H]3CCC(=O)[C@@]3(C)C[C@H]12 | inactive | 
CN(C)c1ccnc2sc3c(=O)n(N4CCCCCC4)cnc3c12 | inactive | 
CC(=O)NC(C(=O)O[C@H]1CCC(C)(C)[C@@H]2CC=C3C(=O)OCC3(O)[C@@]12C)C(C)C (stereo partly drawn) | inactive | 
COc1cc(NC(=O)c2cccc(-n3cc(NC(=O)Nc4cccc(C)c4)cn3)c2)cc(OC)c1OC | inactive | 
CCN1CCN(Cc2ccc(C(=O)Nc3ccc(C)c(Oc4ccc5c(c4)CC(=O)N5)c3)cc2C(F)(F)F)CC1 | inactive | 
CNc1nc(NCc2ccc(NS(C)(=O)=O)cc2Cl)cc(-c2ccccn2)n1 | inactive | 
CC(=O)OC1[C@H]2[C@@H](C[C@@H](C)[C@@H]3C=CC(=O)[C@@]13C)OC(=O)[C@@H]2C (stereo partly drawn) | inactive | 

Compound | Potency | activity change, negative = inhibition
CCCCOc1ccc(S(=O)(=O)n2c(C)nc3ccccc32)cc1 | inactive | 
O=C(N[C@H]1CCC[C@H](CO)C1)C1CCN(c2nc3cc(Cl)c(-c4ccc(Cl)cc4)cc3o2)CC1 | inactive | 
Cc1ccc(NC(=O)N2CCN(c3nc(N)nc4sc(-c5cccnc5)nc34)CC2)cc1 | 2.55 µM (active) | 
C/C=C(\C)C(=O)O[C@H]1C=CC(=O)O[C@H]1/C=C/[C@@H](O)[C@H](C)O | inactive | 
FC(F)(F)c1ccccc1-c1cc(C(F)(F)F)c2nc(C3=NOC4(CCCCC4)C3)[nH]c2c1 | inactive | 
COc1ccc(-c2cnc3c(-c4cccc5ncccc45)cnn3c2)cc1 | inactive | 
O=c1[nH]c2ccc(C#CCN3CCC(Cc4ccccc4)CC3)cc2[nH]1 | inactive | 
CC1OC(OC2C(O)COC(O[C@@H]3[C@@H](O)[C@@H](O)[C@H](OC4C(OC(=O)[C@]56CCC(C)(C)CC5C5=CCC7[C@@]8(C)C[C@H](O)[C@H](OC9OC(CO)C(O)C(O)C9O)[C@@](C)(CO)C8[C@H](O)C[C@@]7(C)[C@]5(C)CC6)OCC(O)C4O)O[C@H]3C)C2O)C(O)C(O)C1O (stereo partly drawn) |  | -9.45% [at 9.73 µM] (inactive)
CO[C@@H]1[C@H](O)CCC2(CO2)[C@H]1[C@@]1(C)O[C@@H]1CC=C(C)C (stereo partly drawn) | inactive | 
O=C(NCCN1CCN(c2cccc3c2OCCO3)CC1)c1ccc(F)cc1 | inactive | 
CCCC(Nc1nc(-c2ccc(NC(=O)NCC)c(OC)c2)ncc1C)c1cccnc1 (stereo not drawn) | inactive | 
O=C(N[C@H](Cc1cscn1)C(=O)N[C@@H](CC1CCCCC1)[C@@H](O)[C@@H](O)C1CC1)c1nc2ccccc2[nH]1 | inactive | 
CC(C)=CCCC1(C)/C=C/C(OC(=O)C=C(C)C)C(C)(O)/C=C/C(=O)/C(CO)=C\C1 (stereo not drawn) | inactive | 
C=CCCN1CCC2(CC1)CN(C(=O)c1c(F)cccc1F)c1ccc(Cl)cc12 | inactive | 
O=C(Nc1ccn(Cc2ccc(O)cc2C(F)(F)F)n1)c1c(F)cccc1F | inactive | 
COC(=O)c1ccnc(-c2cc(C(=O)Nc3ccc(C4(N)CC4)cc3)ccn2)c1 | inactive | 
CCCC(=O)C1(c2ccccc2)CCN(C(=O)[C@@H](Cc2ccc(OC)cc2)NC(=O)[C@@H](N)Cc2cncn2C)CC1 | inactive | 
COc1cc(O)c2c(c1)C1OC1C[C@H](O)[C@H](O)C(=O)/C=C\C[C@H](C)OC2=O (stereo partly drawn) | inactive | 
Cc1ccc(-c2c(C(=O)CCl)n(CCCO)c3ncnc(N)c23)cc1 | inactive | 
